Results from PubChem BioAssay (NCI).
About 79,000 compounds went through this panel and 15% of them were active in at least one assay; those are over-represented in the sample as a whole. Values without a mark were called inactive. The source made the active and inactive calls. Rule as the data show it: active = growth inhibition above about 70%; inactive = the rest.

What was measured:
[1] = NCI Yeast Anticancer Drug Screen. Data for the rad52 strain (AID 147);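 also: 0% = growth of vehicle-treated control cultures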; conditions: S. cerevisiae rad52 mutant growth inhibition, active compounds read high
How it was run: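 Screen used a yeast mutant impaired in DNA repair. After compound exposure, growth was measured. Values reflect inhibition compared with vehicle-treated cells.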

[2] = NCI Yeast Anticancer Drug Screen. Data for the wt1 strain (AID 149);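 also: 0% = growth of vehicle-treated wt1 cultures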; conditions: S. cerevisiae wt1 strain (SPY 50644) growth inhibition, active compounds read high
How it was run: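 Growth inhibition read against vehicle controls after compound exposure of the wt1 yeast strain.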

[3] = NCI Yeast Anticancer Drug Screen. Data for the rad50EPP+ strain (AID 151);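 also: 0% = growth of vehicle-treated control cultures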; conditions: S. cerevisiae rad50 mutant strain, active compounds read high
How it was run: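 Exposing the rad50EPP+ strain to each compound, growth was compared with vehicle-only cultures to give inhibition.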

[4] = NCI Yeast Anticancer Drug Screen. Data for the mgt1 strain (AID 153); conditions: S. cerevisiae mgt1 mutant growth inhibition, active compounds read high
How it was run: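 Genetically defined yeast (mgt1) treated with compound; inhibition of growth expressed against vehicle-treated controls.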

[5] = NCI Yeast Anticancer Drug Screen. Data for the rad50 strain (AID 155);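 also: 0% = growth of vehicle-only cultures of the same strain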; conditions: S. cerevisiae rad50 strain growth inhibition, active compounds read high
How it was run: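 Readout: growth inhibition relative to vehicle-treated cultures. Compound exposure was carried out in a genetically defined yeast strain deficient in DNA damage repair.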

[6] = NCI Yeast Anticancer Drug Screen. Data for the mec2-1 strain (AID 157); conditions: S. cerevisiae mec2-1 strain, active compounds read high
How it was run: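 Readout is yeast growth inhibition, normalised to vehicle-treated controls, in the mec2-1 strain exposed to compound.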

[7] = NCI Yeast Anticancer Drug Screen. Data for the rad14 strain (AID 159);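 also: 0% = growth of vehicle-treated control cultures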; conditions: S. cerevisiae rad14 strain growth inhibition, active compounds read high
How it was run: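 Growth inhibition vs vehicle controls; genetically altered yeast strain (DNA damage repair defect) treated with test compounds.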

[8] = NCI Yeast Anticancer Drug Screen. Data for the sgs1 mgt1 strain (AID 161);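 also: 0% = growth of cultures given vehicle only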; conditions: S. cerevisiae sgs1 mgt1 strain, active compounds read high
How it was run: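 Yeast cells carrying a defined DNA-repair defect were exposed to test compounds. Growth inhibition was measured relative to vehicle-treated controls.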

[9] = NCI Yeast Anticancer Drug Screen. Data for the CLN2oe strain (AID 163);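 also: 0% = growth of vehicle-only control cultures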; conditions: S. cerevisiae CLN2oe strain, active compounds read high
How it was run: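 Values reflect how much compound exposure reduced yeast growth, referenced to vehicle-exposed cells. Assay organism is a strain with a defined genetic change affecting cell-cycle control.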

[10] = NCI Yeast Anticancer Drug Screen. Data for the cln2 rad14 strain (AID 165);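 also: 0% = growth equal to vehicle treated cultures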; conditions: S. cerevisiae cln2 rad14 strain, active compounds read high
How it was run: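 Relative to vehicle controls, growth inhibition of compound-treated cln2 rad14 yeast was recorded.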

[11] = NCI Yeast Anticancer Drug Screen. Data for the bub3 strain (AID 167); conditions: S. cerevisiae bub3 mutant strain, active compounds read high
How it was run: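 Readout: yeast growth inhibition, expressed relative to vehicle-only wells. The test organism is a mutant strain from a panel with lesions in DNA repair or checkpoint genes.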

[12] = NCI Yeast Anticancer Drug Screen. Data for the wt2 strain (AID 169);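 also: 0% = growth of vehicle-treated yeast cultures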; conditions: S. cerevisiae wt2 strain growth inhibition, active compounds read high
How it was run: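 Values express reduction in yeast growth under compound treatment, referenced to vehicle-treated cells.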

[13] = NCI Yeast Anticancer Drug Screen. Data for the mlh1 strain (AID 171);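 also: 0% = growth of vehicle-treated control cultures of the same strain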; conditions: S. cerevisiae mlh1 strain growth inhibition, active compounds read high
How it was run: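 Steps: expose the defined-mutant yeast strain to compound; expose a parallel culture to vehicle; measure growth; express compound effect as inhibition relative to the vehicle culture.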

[14] = NCI Yeast Anticancer Drug Screen. Data for the mlh1 rad18 strain (AID 175); conditions: S. cerevisiae mlh1 rad18 strain growth inhibition, active compounds read high
How it was run: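 Test agents were incubated with a yeast strain of defined genotype (DNA damage repair defect). Inhibition of growth was derived by comparison with vehicle-exposed cultures.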

[15] = NCI Yeast Anticancer Drug Screen. Data for the rad18 strain (AID 177); conditions: S. cerevisiae rad18 mutant growth inhibition, active compounds read high
How it was run: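 A genetically defined yeast mutant impaired in DNA damage repair was treated with test compounds, then its growth was measured against cultures receiving vehicle alone.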

[16] = at 5.0 µM (retest, dose inferred, filed as 0.5)
[17] = at 50.0 µM (retest, dose inferred, filed as 5.0)

Compound: O=C1C=CC(=O)C1(Br)Br
- growth inhibition ([1]; at 1.2 µM): 7%
- growth inhibition ([1]; at 3.7 µM): 24%
- growth inhibition ([1]; at 11.0 µM): 62%
- growth inhibition ([1]; at 33.0 µM): 95% (active)
- growth inhibition ([1]; at 100.0 µM): 99% (active)
- growth inhibition ([2]; at 1.2 µM): -1%
- growth inhibition ([2]; at 3.7 µM): 0%
- growth inhibition ([2]; at 11.0 µM): 8%
- growth inhibition ([2]; at 33.0 µM): 66%
- growth inhibition ([2]; at 100.0 µM): 99% (active)
- growth inhibition ([3]; at 1.2 µM): 2%
- growth inhibition ([3]; at 3.7 µM): 15%
- growth inhibition ([3]; at 11.0 µM): 33%
- growth inhibition ([3]; at 33.0 µM): 71% (active)
- growth inhibition ([3]; at 100.0 µM): 99% (active)
- growth inhibition ([4]; at 1.2 µM): 1%
- growth inhibition ([4]; at 3.7 µM): -4%
- growth inhibition ([4]; at 11.0 µM): 25%
- growth inhibition ([4]; at 33.0 µM): 91% (active)
- growth inhibition ([4]; at 100.0 µM): 99% (active)
- growth inhibition ([5]; at 1.2 µM): 4%
- growth inhibition ([5]; at 3.7 µM): 24%
- growth inhibition [5, 16]: 21%
- growth inhibition ([5]; at 11.0 µM): 65%
- growth inhibition ([5]; at 33.0 µM): 94% (active)
- growth inhibition [5, 17]: 99% (active)
- growth inhibition ([5]; at 50.0 µM): 99.6% (active)
- growth inhibition ([5]; at 100.0 µM): 99% (active)
- growth inhibition ([6]; at 1.2 µM): 1%
- growth inhibition ([6]; at 3.7 µM): 5%
- growth inhibition [6, 16]: 3%
- growth inhibition ([6]; at 11.0 µM): 23%
- growth inhibition ([6]; at 33.0 µM): 77% (active)
- growth inhibition [6, 17]: 100% (active)
- growth inhibition ([6]; at 50.0 µM): 99.8% (active)
- growth inhibition ([6]; at 100.0 µM): 99% (active)
- growth inhibition ([7]; at 1.2 µM): 1%
- growth inhibition ([7]; at 3.7 µM): 13%
- growth inhibition ([7]; at 11.0 µM): 28%
- growth inhibition ([7]; at 33.0 µM): 88% (active)
- growth inhibition ([7]; at 100.0 µM): 99% (active)
- growth inhibition [8, 16]: 54%
- growth inhibition [8, 17]: 99% (active)
- growth inhibition ([8]; at 50.0 µM): 99.2% (active)
- growth inhibition ([9]; at 1.2 µM): -5%
- growth inhibition ([9]; at 3.7 µM): 3%
- growth inhibition ([9]; at 11.0 µM): 18%
- growth inhibition ([9]; at 33.0 µM): 75% (active)
- growth inhibition ([9]; at 100.0 µM): 98% (active)
- growth inhibition [10, 16]: 11%
- growth inhibition [10, 17]: 99% (active)
- growth inhibition ([10]; at 50.0 µM): 99.2% (active)
- growth inhibition ([11]; at 1.2 µM): 3%
- growth inhibition ([11]; at 3.7 µM): 3%
- growth inhibition [11, 16]: 28%
- growth inhibition ([11]; at 11.0 µM): 18%
- growth inhibition ([11]; at 33.0 µM): 95% (active)
- growth inhibition [11, 17]: 99% (active)
- growth inhibition ([11]; at 50.0 µM): 99.4% (active)
- growth inhibition ([11]; at 100.0 µM): 99% (active)
- growth inhibition ([12]; at 1.2 µM): -4%
- growth inhibition ([12]; at 3.7 µM): -4%
- growth inhibition ([12]; at 11.0 µM): 24%
- growth inhibition ([12]; at 33.0 µM): 97% (active)
- growth inhibition ([12]; at 100.0 µM): 99% (active)
- growth inhibition ([13]; at 1.2 µM): 1%
- growth inhibition ([13]; at 3.7 µM): 11%
- growth inhibition ([13]; at 11.0 µM): 36%
- growth inhibition ([13]; at 33.0 µM): 95% (active)
- growth inhibition ([13]; at 100.0 µM): 99% (active)
- growth inhibition [14, 16]: 78% (active)
- growth inhibition [14, 17]: 99% (active)
- growth inhibition ([14]; at 50.0 µM): 99.2% (active)
- growth inhibition ([15]; at 1.2 µM): 15%
- growth inhibition ([15]; at 3.7 µM): 40%
- growth inhibition ([15]; at 11.0 µM): 77% (active)
- growth inhibition ([15]; at 33.0 µM): 95% (active)
- growth inhibition ([15]; at 100.0 µM): 99% (active)
